# The source made the active and inactive calls. How the calls were made is not given here.
# System: Cytotoxicity
# Assay: STAT3 inhibitors, late-stage profile, late-stage follow-up, cell-based, STAT1 panel, qPCR, cytotoxicity (AID 2078)
# Settings: cell reporter assay; series mostly up to 55.7 µM
compound,measurement,value
c1ccc(CC2CCN(c3ncnc4sccc34)CC2)cc1,outcome,inactive
